This is part of a sample that, as a whole, favours compounds with a hit. Of some 83,000 tested, about 20% had one in any assay.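 Single-concentration screen, 48 h exposure, 96-well plates. Endpoint: percent growth. Below 10 = active.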 Unmarked numbers belong to inactive results. Active and inactive are the calls of the source.
Columns and labels:
Assay in all cases: NCI-60 one-dose screen, 48 h (100 = growth as untreated, 0 = no growth, -100 = all killed)
Conditions in all cases: 10 µM unless noted
SR leukemia = test system: SR leukemia
RPMI-8226 leukemia = test system: RPMI-8226 leukemia
OVCAR-8 ovarian = test system: OVCAR-8 ovarian
OVCAR-5 ovarian = test system: OVCAR-5 ovarian
OVCAR-4 ovarian = test system: OVCAR-4 ovarian
SK-OV-3 ovarian = test system: SK-OV-3 ovarian
IGROV1 ovarian = test system: IGROV1 ovarian
OVCAR-3 ovarian = test system: OVCAR-3 ovarian
HS 578T breast = test system: HS 578T breast
NCI/ADR-RES ovarian = test system: NCI/ADR-RES ovarian
T-47D breast = test system: T-47D breast
BT-549 breast = test system: BT-549 breast
MDA-MB-435 melanoma = test system: MDA-MB-435 melanoma
SW-620 colon = test system: SW-620 colon
MCF7 breast = test system: MCF7 breast
HCT-116 colon = test system: HCT-116 colon
HCC-2998 colon = test system: HCC-2998 colon
KM12 colon = test system: KM12 colon

| Structure (SMILES) | growth (SR leukemia) | growth (RPMI-8226 leukemia) | growth (OVCAR-8 ovarian) | growth (OVCAR-5 ovarian) | growth (OVCAR-4 ovarian) | growth (SK-OV-3 ovarian) | growth (IGROV1 ovarian) | growth (OVCAR-3 ovarian) | growth (HS 578T breast) | growth (NCI/ADR-RES ovarian) | growth (T-47D breast) | growth (BT-549 breast) | growth (MDA-MB-435 melanoma) | growth (SW-620 colon) | growth (MCF7 breast) | growth (HCT-116 colon) | growth (HCC-2998 colon) | growth (KM12 colon) |
| --- | --- | --- | --- | --- | --- | --- | --- | --- | --- | --- | --- | --- | --- | --- | --- | --- | --- | --- |
| O=[N+]([O-])c1cccc(-c2cc(-c3cc(Br)ccc3O)[nH]n2)c1 | 19.7% | -2.85% (active) | 33.9% | 55.4% | 16.3% | 30.6% | 13.7% | 2.12% (active) | 46.6% | 19.2% | 21.1% | 24.1% | 13.5% | 28.1% | 6.17% (active) | 13.5% | 43.7% | 12.5% |
| COc1cccc(-c2nc3sccn3c2-c2ccnc(NCCNS(=O)(=O)c3ccccc3)n2)c1 | 70.3% | 49.5% | 49.2% | 124% | 57.4% | 79.9% | 63.2% | 68.3% | 107% | 47.1% | 9.54% (active) | 58.2% | 29.8% | 106% | 53.3% | 49.7% | – | 53.4% |
| O=c1cc(C2NCCc3c2[nH]c2ccccc32)c2c(ccc3ccccc32)o1 (configuration not stated) | 51.3% | 73.6% | 60.1% | 78.3% | 62.3% | 5.15% (active) | 33.4% | 95.1% | 55.9% | 78.7% | 59.1% | 82% | 81.7% | 59.6% | 81.8% | 42% | 78.1% | 63.5% |
| C[N+](C)(C)c1ccc(CC2c3ccccc3-c3ccccc32)cc1 | 85% | 68.6% | 85.7% | 86.1% | 85.2% | 75.3% | 64.4% | 67% | 4.68% (active) | 107% | 51.1% | 59.2% | 90.4% | 86.2% | 84.1% | 73.3% | 88.8% | 77% |
| NS(=O)(=O)c1ccc(NCC(=O)Nc2ccc(-c3nc4ccccc4s3)cc2)cc1 | 16% | 36.7% | 82.7% | 106% | 67.2% | 106% | 59% | 34.3% | 98.3% | 94% | 46.4% | 14.5% | 77% | 63.7% | 27.6% | 25.1% | 87.6% | 61.6% |
| O=c1[nH]c(CN2CCN(c3ccccc3F)CC2)nc2sc3c(c12)CCC3 | 94.8% | 107% | 101% | 96.8% | 112% | 96.5% | 84.7% | 118% | 121% | 111% | 99.1% | 98.8% | 118% | 105% | 107% | 105% | 117% | 106% |
| Nc1nc(Cl)c2c(ncn2Cc2ccc(CCl)cc2)n1 | 83.2% | 33.8% | 49.4% | 109% | 96.1% | 103% | 76.5% | 68.3% | 94.1% | 98.4% | 90.2% | 6.29% (active) | 95.5% | 93.3% | 72.5% | 94.2% | – | 94.3% |
| Nc1c(C(=O)Nc2ccccc2)sc2nc3c(cc12)CN(Cc1ccccc1)CC3 | 55.6% | 79.6% | 74.8% | 78.5% | -14.7% (active) | 39.2% | 77.9% | 56.6% | 11.1% | 71% | 60.9% | 50.8% | 52.1% | 76.9% | 77.9% | 65.1% | 79.1% | 56.4% |
| COc1cc(/C=C/C(=O)c2ccccc2O)ccc1OCCCOc1cc2c(cc1OC)C(=O)N1CCC[C@H]1C=N2 | -13.8% (active) | -21.7% (active) | 18.1% | 0.483% (active) | -2.17% (active) | 33.1% | -65.8% (active) | -3.51% (active) | 37.8% | 19.3% | 21.8% | -4.28% (active) | -28.9% (active) | 5.6% (active) | -15.1% (active) | 2.66% (active) | -16.7% (active) | -18.3% (active) |
| CC(CCc1ccccc1)NC(=O)c1n[nH]c(=O)c2ccccc12 (configuration not stated) | 60.7% | 85.6% | 101% | 118% | 102% | 118% | 3.79% (active) | 112% | 96.8% | 121% | 95.8% | 98.9% | 108% | 100% | 90.7% | 97% | 156% | 109% |
| COc1cc(OC)cc(-c2n[nH]nc2-c2ccc3c(c2)OCO3)c1 | 14.4% | 26.2% | 28.6% | 4.97% (active) | 52.5% | 16.3% | 39.5% | 10% | 12.1% | 3.37% (active) | 55.4% | 51.2% | -82.8% (active) | 30.8% | 24.3% | 15.7% | 31.9% | 25.1% |
| O=c1oc2cc(OS(=O)(=O)c3ccc(F)cc3)ccc2c2c1CCCCC2 | 53.7% | 34.8% | 77.6% | 66.2% | 58.1% | 95.9% | 95.2% | 77.8% | 88% | 51.1% | 30.3% | 73.6% | 78.5% | 46.3% | 59.9% | 54.4% | 69.8% | 55.1% |
| COc1ccc(C(=O)c2cc(OC)c(OC)c(OC)c2)cc1/C=C/C(=O)c1ccc(O)cc1 | 10.6% | 9.18% (active) | 22.3% | 69.5% | 43.6% | 18.5% | 45.9% | -10.5% (active) | 43.4% | 16.2% | 37.3% | 7.62% (active) | 18.9% | -24.1% (active) | 12.1% | -23.2% (active) | -22.4% (active) | 2.74% (active) |
| Oc1ccc(N=Cc2ccccc2)cc1 | 30.9% | 55.4% | 86.8% | 104% | 79.7% | 119% | 97.1% | 7.09% (active) | 103% | 101% | – | 70.7% | 97.8% | 99.9% | 84.8% | 60.8% | 100% | 91.3% |
| CC(C)(C)c1cn2cccc(C(=O)N3CCN(CC(=O)Nc4ccc(Cl)cc4C(=O)c4ccccc4Cl)CC3)c2n1 | 13.2% | 24.1% | 51% | 75.1% | 50.6% | 91.4% | 51.2% | 75.7% | 32.2% | 39.5% | 31.8% | -15.1% (active) | 63.4% | 60.6% | 43.8% | 33.3% | – | 54.2% |
| COc1ccc(C2=NN(c3ccc(S(N)(=O)=O)cc3)C(c3cn(-c4ccccc4)nc3-c3ccc(Cl)cc3)C2)cc1 (configuration not stated) | 77.9% | 78% | 91.1% | 114% | 107% | 97.7% | 105% | 92.4% | 109% | 90.1% | 67.1% | – | 79.3% | 101% | 66.7% | 74.5% | 98.2% | 88.6% |
| COc1ccc(/C=C2\Oc3cc(OCCN4CCCC4)ccc3C2=O)c(OC)c1 | 19.6% | 33.9% | 96.2% | 90.3% | 97.6% | 110% | 99.3% | 93.8% | 98.5% | 91.9% | – | 94.2% | 94.3% | 79.2% | 85.1% | 41.3% | 98.2% | 74.3% |
| O=C(CC(O)c1ccncc1)c1ccccc1 (configuration not stated) | 82.1% | 97.9% | -36.8% (active) | 104% | -29.2% (active) | 41.9% | 18% | -60.5% (active) | -21.8% (active) | 65.2% | – | -63.7% (active) | 105% | 109% | -24.2% (active) | 15.5% | 19.2% | 38.2% |

Reference: PubChem BioAssay (NCI)
